We go through 22 compounds from PubChem BioAssay (NCATS).

The structures appear in SMILES notation. Records with an inconclusive call do not appear. A number with no mark means an inactive call. Calls of active or inactive are those of the source. The call rests on the fitted dose curve; in most records, active means well fitted curve in the direction sought with a large enough effect; inconclusive means small, poorly fitted or top-dose-only effect, or another doubt; inactive means no such curve, though single readings can be large; an effect the other way counts as inactive or inconclusive.
On the % scale 0 is the no-effect control and ±100 the full control effect.

The target in the first experiment is Voltage-gated inwardly rectifying potassium channel KCNH2 (Homo sapiens) (UniProt Q12809). Description: qHTS Assay for Small Molecule Inhibitors of the Human hERG Channel Activity (AID 588834).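 Further: top concentration of the series differs between compounds; lower thallium flux fluorescence means stronger hERG block; nearly all actives have a fitted effect of over 50% in size.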 The settings on record: U2OS BacMam hERG, FluxOR thallium flux fluorescence; series mostly up to 46.1 µM; activity change, negative = inhibition: at the top concentration. The method, boiled down: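 In hERG-transduced U2OS cells, dye-loaded for 1 hr at room temperature in dark, test compounds incubated 10 min at 37 °C before thallium stimulation. AC50 values derived by Hill modelling of concentration-response.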
Voltage-gated inwardly rectifying potassium channel KCNH2 (Homo sapiens), sequence (Q12809 whole entry, looked up): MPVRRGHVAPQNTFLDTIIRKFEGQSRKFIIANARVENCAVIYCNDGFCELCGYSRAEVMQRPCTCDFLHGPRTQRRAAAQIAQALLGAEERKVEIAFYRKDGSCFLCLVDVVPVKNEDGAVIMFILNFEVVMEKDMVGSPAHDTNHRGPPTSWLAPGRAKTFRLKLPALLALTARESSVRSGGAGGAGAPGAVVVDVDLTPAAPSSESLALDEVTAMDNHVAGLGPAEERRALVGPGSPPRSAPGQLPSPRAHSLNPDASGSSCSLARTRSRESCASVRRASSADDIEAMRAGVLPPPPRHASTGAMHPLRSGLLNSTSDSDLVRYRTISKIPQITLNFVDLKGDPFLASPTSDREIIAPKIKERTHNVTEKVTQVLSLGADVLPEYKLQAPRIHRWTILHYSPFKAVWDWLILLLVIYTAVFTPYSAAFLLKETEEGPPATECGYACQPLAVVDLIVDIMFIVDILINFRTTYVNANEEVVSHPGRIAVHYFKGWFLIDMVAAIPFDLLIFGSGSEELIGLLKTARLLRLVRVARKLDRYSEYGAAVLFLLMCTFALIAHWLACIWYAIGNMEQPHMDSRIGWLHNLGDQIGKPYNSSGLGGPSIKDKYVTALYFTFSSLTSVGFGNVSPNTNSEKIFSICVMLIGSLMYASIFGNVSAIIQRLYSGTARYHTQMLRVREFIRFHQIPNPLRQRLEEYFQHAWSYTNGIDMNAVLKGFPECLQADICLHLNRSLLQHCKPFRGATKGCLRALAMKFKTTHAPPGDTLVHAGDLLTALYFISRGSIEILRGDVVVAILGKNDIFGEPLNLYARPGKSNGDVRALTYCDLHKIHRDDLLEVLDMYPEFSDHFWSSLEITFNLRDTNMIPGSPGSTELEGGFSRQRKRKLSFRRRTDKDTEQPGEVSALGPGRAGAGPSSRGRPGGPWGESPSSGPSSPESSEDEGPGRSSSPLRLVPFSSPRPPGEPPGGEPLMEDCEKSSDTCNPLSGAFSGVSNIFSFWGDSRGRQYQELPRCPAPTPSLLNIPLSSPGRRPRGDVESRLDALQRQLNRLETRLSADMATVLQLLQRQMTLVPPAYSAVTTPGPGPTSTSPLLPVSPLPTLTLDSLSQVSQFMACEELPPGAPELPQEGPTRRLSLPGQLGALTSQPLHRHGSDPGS
A general note: qHTS replaces the single test concentration by a dilution series.
In the case of `C[C@@H]1O[C@@H](O[C@H]2C[C@@H](O)[C@]3(CO)[C@@H]4C(CC[C@]3(O)C2)[C@@]2(O)CC[C@H](C3=CC(=O)OC3)[C@@]2(C)C[C@H]4O)[C@H](O)[C@H](O)[C@H]1O` (some centres not stated), the “activity change, negative = inhibition” value is -0.689%.

With `COc1ccc2[nH]cc(CCN(C)C)c2c1`, the “activity change, negative = inhibition” value was -0.543%.

As for `COc1cc(CCN)ccc1O`, the “activity change, negative = inhibition” value was -15.5%.

As for `C[N+]1(C)CCc2cc3c(cc2C1C1OC(=O)c2c1ccc1c2OCO1)OCO3` (configuration not stated), the “activity change, negative = inhibition” value is 10.1%.

Regarding `COc1ccc(CCN)cc1O`, the “activity change, negative = inhibition” value is 11.8%.

For another experiment, the system named is Zika virus NS2B-NS3 protease (linked construct). Put plainly: Primary screen NINDS Rhodamine qHTS for Zika virus inhibitors (AID 1347160). Further: nearly all actives have a fitted effect of over 55% in size. Further: potency means the concentration at half of the fitted maximal effect. The following applies: purified NS2B-NS3 protease, Rhodamine110 substrate fluorescence; series mostly up to 57.1 µM; activity change, negative = inhibition: at the top concentration; outcome: at the top concentration. In a few lines:
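Enzyme (25 nM, linked NS2B-NS3) was preincubated 15 min with compound in 10 mM Tris-HCl pH 8.0, 0.01% Tween 20. Rhodamine110 substrate (1.5 microM) was then added and fluorescence read at start and after 15 min.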
Turning to `CC=C1CN(C=O)[C@H]2C[C@@H]1[C@@H](C(=O)OC)[C@@]13CCOC21Nc1ccccc13` (some centres not stated), the Potency is 44 µM (active).

For the compound `C[C@@H]1CC[C@@H](c2ccoc2)N2C[C@@]3(CC[C@@H]12)CS[C@@]1(CC[C@H]2[C@H](C)CC[C@@H](c4ccoc4)N2[C@@H]1O)C3`, the Potency was 31.1 µM (active).

Take `CCN1C[C@]2(C)CC[C@@H](O)[C@]34C1[C@H](C[C@H]23)C12CCC(CC14)[C@](O)(CO)[C@H]2O` (some centres not stated): the “activity change, negative = inhibition” value is -10.7% [at 112 µM].

Turning to `CO[C@@H](/C=C/CC/C=C/C(=O)O)[C@@H](O)[C@H](C)[C@@H](O)/C(C)=C/[C@H](C)C(=O)CCCC1CC(=O)NC(=O)C1`, the “activity change, negative = inhibition” value was -16.9% [at 112 µM].

Turning to `CCCC[C@@H]1CC[C@H]2CCCC(CCC)N12` (some centres not stated), the Potency was 49.3 µM (active).

Consider `C[C@]12CC(O)C3[C@@H](CCC4C[C@@H](O)CC[C@@]43CO)[C@@]1(O)CCC2C1=CC(=O)OC1` (some centres not stated), for which the Potency is 62.1 µM (active).

In the case of `O=C(c1ccccc1O)c1[nH]c(Cl)c(Cl)c1-n1c(C(=O)c2ccccc2O)cc(Cl)c1Cl`, the Potency was 2.47 µM (active).

As to `CC[C@@H]1CN2CC[C@@]3(O)C(=Nc4cccc(OC)c43)[C@@H]2C[C@@H]1/C(=C\OC)C(=O)OC`, the “activity change, negative = inhibition” value is -42.6% [at 112 µM].

For `c1ccc2c3c([nH]c2c1)CNCC3`, the “activity change, negative = inhibition” value was -18.4% [at 112 µM].

Regarding `CNCCc1ccccc1`, the “activity change, negative = inhibition” value is 9.42% [at 112 µM].

On to `CCCCC[C@@H]1OC(=O)[C@@H](C)N(C)C(=O)[C@H](CCCCC)OC(=O)C(C)N(C)C(=O)[C@H](CCCCC)OC(=O)[C@@H](C)N(C)C(=O)[C@H](CCCCC)OC(=O)C(C)N(C)C1=O` (some centres not stated), for which the Potency is 11 µM (active).

In the case of `CO[C@H](c1ccccc1)[C@H]1NC(=O)C(C)NC(=O)C(C[C@@H](C)CO)N(C)C(=O)[C@@H](C(O)c2cn(C(C)(C)C3CO3)c3ccccc23)NC(=O)C(C(C)C=C(C)C)NC(=O)C(CC(C)C)N(C)C(=O)C(C(C)C)NC1=O` (some centres not stated), the Potency was 21.6 µM (active).

Take `CC1=CC(=O)C2=C(C)C[C@H](O)[C@@H]3[C@H](OC(=O)[C@@H]3C)[C@@H]12`: the Potency is 49.3 µM (active).

With `CCN1C[C@]2(C)CC[C@H](O)[C@]34C1C(C[C@H]23)[C@@]12CC[C@H](CC14)[C@](O)(COC(=O)c1ccc(OC)c(OC)c1)[C@H]2O` (some centres not stated), the “activity change, negative = inhibition” value was -6.64% [at 112 µM].

In the case of `CCC(=O)CCCCC[C@@H]1NC(=O)[C@H]2CCCCN2C(=O)[C@H]([C@@H](C)CC)NC(=O)[C@H](Cc2cn(OC)c3ccccc23)NC1=O`, the Potency is 13.9 µM (active).

Tested on in the next experiment: not listed separately
Put plainly: OV-KATE Cancer Cell Toxicity qHTS against the NCATS CANVASS Library (AID 1347345). Further: potency means the concentration at half of the fitted maximal effect. The settings on record: OV-KATE cells viability, CellTiter-Glo luminescence, 72 h; series mostly up to 38.3 µM; activity change, negative = cytotoxicity: at the top concentration. The method, boiled down:
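Per well, 1000 cells; exposure 72 h with compound at 11 final concentrations; readout CellTiter-Glo luminescence.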
As to `CC1=CC2CC[C@@H]3[C@@H](C)C[C@H](C)[C@@H](C1)N23` (some centres not stated), the “activity change, negative = cytotoxicity” value is 1.64%.

For `CC=C1CN(C=O)[C@H]2C[C@@H]1[C@@H](C(=O)OC)[C@@]13CCOC21Nc1ccccc13` (some centres not stated), the “activity change, negative = cytotoxicity” value is -4.03%.

Consider `C[C@@H]1CC[C@@H](c2ccoc2)N2C[C@@]3(CC[C@@H]12)CS[C@@]1(CC[C@H]2[C@H](C)CC[C@@H](c4ccoc4)N2[C@@H]1O)C3`, for which the Potency was 7.47 µM (active).

With `CCN1C[C@]2(C)CC[C@@H](O)[C@]34C1[C@H](C[C@H]23)C12CCC(CC14)[C@](O)(CO)[C@H]2O` (some centres not stated), the “activity change, negative = cytotoxicity” value is -3.67%.

Take `CO[C@@H](/C=C/CC/C=C/C(=O)O)[C@@H](O)[C@H](C)[C@@H](O)/C(C)=C/[C@H](C)C(=O)CCCC1CC(=O)NC(=O)C1`: the “activity change, negative = cytotoxicity” value is -0.934%.

Take `CCCC[C@@H]1CC[C@H]2CCCC(CCC)N12` (some centres not stated): the “activity change, negative = cytotoxicity” value was 4.94%.

With `C[C@]12CC(O)C3[C@@H](CCC4C[C@@H](O)CC[C@@]43CO)[C@@]1(O)CCC2C1=CC(=O)OC1` (some centres not stated), the “activity change, negative = cytotoxicity” value is -7.96%.

For the compound `CO[C@@H](/C=C/CC/C=C/C(=O)O)[C@@H](O)[C@H](C)/C=C(\C)[C@@H](O)[C@H](C)C(=O)CCCC1CC(=O)NC(=O)C1`, the “activity change, negative = cytotoxicity” value was -0.917%.

Take `O=C(c1ccccc1O)c1[nH]c(Cl)c(Cl)c1-n1c(C(=O)c2ccccc2O)cc(Cl)c1Cl`: the Potency is 5.94 µM (active).

On to `CC[C@@H]1CN2CC[C@@]3(O)C(=Nc4cccc(OC)c43)[C@@H]2C[C@@H]1/C(=C\OC)C(=O)OC`, for which the “activity change, negative = cytotoxicity” value was -7.44%.

For the compound `c1ccc2c3c([nH]c2c1)CNCC3`, the “activity change, negative = cytotoxicity” value is -22%.

Regarding `CNCCc1ccccc1`, the “activity change, negative = cytotoxicity” value was -1.42%.

In the case of `CCCCC[C@@H]1OC(=O)[C@@H](C)N(C)C(=O)[C@H](CCCCC)OC(=O)C(C)N(C)C(=O)[C@H](CCCCC)OC(=O)[C@@H](C)N(C)C(=O)[C@H](CCCCC)OC(=O)C(C)N(C)C1=O` (some centres not stated), the Potency was 8.38 µM (active).

Regarding `CO[C@H](c1ccccc1)[C@H]1NC(=O)C(C)NC(=O)C(C[C@@H](C)CO)N(C)C(=O)[C@@H](C(O)c2cn(C(C)(C)C3CO3)c3ccccc23)NC(=O)C(C(C)C=C(C)C)NC(=O)C(CC(C)C)N(C)C(=O)C(C(C)C)NC1=O` (some centres not stated), the “activity change, negative = cytotoxicity” value was -14.6% [at 22.9 µM].

In the case of `CC1=CC(=O)C2=C(C)C[C@H](O)[C@@H]3[C@H](OC(=O)[C@@H]3C)[C@@H]12`, the “activity change, negative = cytotoxicity” value is -14.5%.

Regarding `CCN1C[C@]2(C)CC[C@H](O)[C@]34C1C(C[C@H]23)[C@@]12CC[C@H](CC14)[C@](O)(COC(=O)c1ccc(OC)c(OC)c1)[C@H]2O` (some centres not stated), the “activity change, negative = cytotoxicity” value was -5.32%.

Consider `CCC(=O)CCCCC[C@@H]1NC(=O)[C@H]2CCCCN2C(=O)[C@H]([C@@H](C)CC)NC(=O)[C@H](Cc2cn(OC)c3ccccc23)NC1=O`, for which the Potency was 4.72 µM (active).
